Results from PubChem BioAssay (EPA / NIEHS).
“And” between values parts separate entries of the source, which are not always exact repeats. Equal values may be shown once. The source made the active and inactive calls. The calls were made as follows: active = hit-call score of the fitted dose curve at least 0.9, where 1 is the maximum; inactive = score below 0.9.

Target: Cellular tumor antigen p53 (Homo sapiens) (UniProt P04637)
Assay: ATG_p53_CIS: Attagene CIS-FACTORIAL HepG2 Assay for human p53 Transcription Factor (AID 2282994)
Details: HepG2 p53 cis-element reporter, Attagene mRNA; actives raise or lower the signal
Experimental: ATG_CIS is a cell-based, multiplexed-readout assay that uses HepG2, a human liver cell line, with measurements taken at 24 hours after chemical dosing in a 24-well plate.ATG_p53_CIS is one of 52 assay component(s) measured or calculated from the ATG_CIS assay. It is designed to make measurements of mRNA induction, a form of inducible reporter, as detected with fluorescence intensity signals by Reverse transcription polymerase chain reaction (RT-PCR) and Capillary electrophoresis technology.Data from the assay component ATG_p53_CIS was analyzed into 1 assay endpoint. This assay endpoint, ATG_p53_CIS, was analyzed with bidirectional fitting relative to DMSO as the negative control and baseline of activity. Using a type of inducible reporter, measures of mRNA for gain or loss-of-signal activity can be used to understand the reporter gene at the transcription factor-level as they relate to the gene TP53. Furthermore, this assay endpoint can be referred to as a primary readout, because this assay has produced multiple assay endpoints where this one serves a reporter gene function. To generalize the intended target to other relatable targets, this assay endpoint is annotated to the dna binding intended target family, where the subfamily is tumor suppressor.
Human liver HepG2 cells are transiently transfected with multiple reporter transcription units (MRTUs) in 6-well plates using FuGene 6 reagent (Roche; 3 ml FuGene/1 mg DNA). The MRTU constructs are regulated by a cis-regulating element (promoter). […] A major difference between the CIS and TRANS system is that in CIS activities of endogenous TFs are measured, whereas the TRANS assay evaluates changes in activities of exogenous, chimeric NR-Gal4 proteins. […] At the end of 24 hour incubation, total RNA was isolated using TriZol reagent (Invitrogen). The isolated RNA is then reverse-transcribed using oligo(dT) primer and Mo-MLV reverse transcriptase (Invitrogen) with DNAse I (Ambion) treatment for 30 min. The one-tenth of the produced cDNA was amplified by PCR using Taq DNA polymerase (Invitrogen) and two reporter sequence-specific primers. The PCR products were fluorescently labeled by primer extension with 6-arboxyfluorescein (6-FAM) 5'-labeled reporter sequence-specific primer (2 min at 95 C, 20 s at 68 C and 10 min at 72 C) and these products were digested with 5U of HpaI (New England Biolabs) for 2h at 37 C. The fragments were purified using Qiaquick PCR columns (Qiagen), analyzed on an ABI 3130xL genetic analyzer (Applied Biosystems) with peak positions identified by using a set of X-rhodamine (ROX)-labeled MapMarker1000 molecular weight standards (BioVentures). The raw capillary electrophoresis data was processed using Attagraph software (Attagene).

Cellular tumor antigen p53 (Homo sapiens), sequence (P04637 whole entry, looked up): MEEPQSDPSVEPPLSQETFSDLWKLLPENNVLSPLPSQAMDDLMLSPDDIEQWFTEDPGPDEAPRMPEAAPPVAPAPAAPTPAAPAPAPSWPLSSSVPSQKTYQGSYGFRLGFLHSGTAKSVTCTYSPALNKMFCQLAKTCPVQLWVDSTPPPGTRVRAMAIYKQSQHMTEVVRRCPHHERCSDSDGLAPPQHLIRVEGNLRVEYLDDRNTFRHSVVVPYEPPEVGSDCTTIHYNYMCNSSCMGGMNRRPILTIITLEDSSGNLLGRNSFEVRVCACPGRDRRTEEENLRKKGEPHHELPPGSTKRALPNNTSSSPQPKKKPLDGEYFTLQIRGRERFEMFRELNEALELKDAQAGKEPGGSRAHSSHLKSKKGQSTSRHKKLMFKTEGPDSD

Q: Which outcome does the source give for `C=CC(=O)OCC(F)(F)C(F)(F)C(F)(F)C(F)(F)C(F)(F)C(F)(F)C(F)(F)F` here?
A: inactive

Q: `Cc1ccc(S(=O)(=O)OCC(F)(F)C(F)(F)C(F)(F)C(F)(F)C(F)(F)C(F)F)cc1` was tested. Which outcome did it give?
A: inactive

Q: For `FC(F)(F)C(F)(F)C(F)(F)C(F)(F)C(F)(F)C(F)(F)C(F)(F)C(F)(F)F`, which outcome is on record?
A: inactive

Q: Which outcome does the source give for `CCC(=O)OCCc1ccccc1` here?
A: inactive

Q: With `C=C(C)C(=O)OCC(F)(F)C(F)(F)C(F)(F)C(F)(F)C(F)(F)C(F)(F)C(F)(F)F` as the molecule, how does the outcome read?
A: inactive

Q: Which outcome does the source give for `NC(=O)C(F)(F)C(F)(F)C(F)(F)C(F)(F)F` here?
A: inactive

Q: `Cc1cc(C)cc(O)c1` was tested. Which outcome did it give?
A: inactive

Q: How did the outcome turn out when `Oc1ccc(Nc2ccccc2)cc1` was run?
A: inactive

Q: How did the outcome turn out when `FC(F)(F)C(F)(F)C(F)(F)C(F)(F)C(F)(F)C(F)(F)CCS` was run?
A: inactive

Q: How did the outcome turn out when `CCCCOc1ccc(N)cc1` was run?
A: inactive

Q: Which outcome does the source give for `O=C(O)C(F)(F)C(F)(F)F` here?
A: inactive

Q: `O=C(O)C(F)(F)C(F)(F)C(F)(F)C(F)(F)F` was tested. Which outcome did it give?
A: inactive

Q: `CCCCCCOC(=O)c1ccccc1O` was tested. Which outcome did it give?
A: inactive

Q: Which outcome does the source give for `O=C(O)C(F)(F)C(F)(F)C(F)(F)F` here?
A: inactive

Q: With `CC/C=C\CCOC(C)=O` as the molecule, how does the outcome read?
A: inactive

Q: Which outcome does the source give for `c1ccc(B(c2ccccc2)c2ccccc2)cc1` here?
A: inactive

Q: `CO[Si](OC)(c1ccccc1)c1ccccc1` was tested. Which outcome did it give?
A: inactive

Q: How did the outcome turn out when `CC(C)(C)c1ccc(OC2CCCCC2O)cc1` (stereo not given) was run?
A: inactive

Q: How did the AC50 turn out when `OCC(F)(F)C(F)(F)C(F)(F)C(F)(F)C(F)(F)C(F)(F)F` was run?
A: 257 µM (active)

Q: How did the outcome turn out when `OCC(F)(F)C(F)(F)C(F)(F)F` was run?
A: inactive

Q: Which outcome does the source give for `OCCCC(F)(F)C(F)(F)C(F)(F)C(F)(F)C(F)(F)C(F)(F)C(F)(F)F` here?
A: inactive

Q: How did the AC50 turn out when `O=C(Cl)C(F)(F)C(F)(F)C(F)(F)C(F)(F)C(F)(F)C(F)(F)C(F)(F)C(F)(F)F` was run?
A: 54.3 µM (active)

Q: How did the outcome turn out when `O=C(O)C(F)(F)C(F)(F)C(F)(F)C(F)(F)C(F)(F)C(F)(F)C(F)(F)C(F)(F)C(F)(F)C(F)(F)C(F)(F)C(F)(F)C(F)(F)F` was run?
A: inactive

Q: With `CCCCCCS` as the molecule, how does the outcome read?
A: inactive

Q: With `FC(F)(F)C(F)(F)CNCC(F)(F)C(F)(F)F` as the molecule, how does the outcome read?
A: inactive

Q: Which AC50 does the source give for `O=C(O)C(F)(F)C(F)(F)C(F)(F)C(F)(F)C(F)(F)C(F)(F)C(F)(F)C(F)(F)Cl` here?
A: 57.7 µM (active) and 69.5 µM (active)

Q: With `Nc1ccc(Oc2cccc(Oc3ccc(N)cc3)c2)cc1` as the molecule, how does the AC50 read?
A: 26.7 µM (active)

Q: `N=C(N)C(F)(F)C(F)(F)C(F)(F)C(F)(F)C(F)(F)C(F)(F)C(F)(F)F` was tested. Which AC50 did it give?
A: 88.9 µM (active)

Q: For `C=CC(F)(F)C(F)(F)C(F)(F)C(F)(F)C(F)(F)C(F)(F)C(F)(F)C(F)(F)C=C`, which outcome is on record?
A: inactive

Q: Which outcome does the source give for `CS(C)(=O)=O` here?
A: inactive

Q: Which outcome does the source give for `CCCCNc1ccccc1` here?
A: inactive

Q: Which outcome does the source give for `O=C(O)C=C(C(F)(F)F)C(F)(F)F` here?
A: inactive

Q: With `CN(C)Cc1ccccc1O` as the molecule, how does the outcome read?
A: inactive

Q: How did the outcome turn out when `FC(F)(F)C(F)(F)C(F)(F)C(F)(F)C(F)(F)C(F)(F)CC1CO1` (stereo not given) was run?
A: inactive

Q: For `Cc1cccc(N(C)C)c1`, which outcome is on record?
A: inactive

Q: `FC1CC(F)(F)C(F)(F)C1(F)F` (stereo not given) was tested. Which outcome did it give?
A: inactive

Q: Which outcome does the source give for `OCCCC(F)(F)C(F)(F)C(F)(F)F` here?
A: inactive

Q: How did the outcome turn out when `FC(F)(I)C(F)(F)C(F)(F)C(F)(F)I` was run?
A: inactive

Q: Which AC50 does the source give for `C=CC(=O)OCC(F)(F)C(F)(F)C(F)(F)C(F)(F)COC(=O)C=C` here?
A: 79.4 µM (active)

Q: How did the outcome turn out when `FC(F)(F)C(F)(F)C(F)(F)N(C(F)(F)C(F)(F)C(F)(F)F)C(F)(F)C(F)(F)C(F)(F)F` was run?
A: inactive
